From PubChem BioAssay (NCI) come the findings set out here.

Holding throughout (experiment): NCI-60 one-dose screen, 48 h (100 = growth as untreated, 0 = no growth, -100 = all killed)
Common to all, as to conditions: 10 µM unless noted

Test [1] relates to T-47D breast.
Test [2] deals with BT-549 breast.
Test [3] concerns MDA-MB-435 melanoma.
In test [4] the test system is SW-620 colon.
The subject of test [5] is MCF7 breast.
Test [6] relates to HCT-116 colon.
The test system of test [7] is HCC-2998 colon.
The test system of test [8] is KM12 colon.

Compounds without any hit were thinned out: in the full panel of roughly 83,000, 20% have a hit.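 Cell lines were cultured in 96-well plates, exposed to a single compound concentration, and assessed for percent growth 48 hours later.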 Unmarked numbers belong to inactive results. Active and inactive are the calls of the source. Rule for the calls: active = growth percent below 10; inactive = the rest.

Consider `C#CCOc1cccc(-c2ncnc3cc(NC(=O)C=C)ccc23)c1`, for which the growth in test [1] is 37.6%; in test [2] it was 43.5%; in test [3], 30%; in test [4], 21.4%; in test [5] it was 13.5%; in test [6], 27.2%. For the same compound, the growth in test [7] was 91.5%; in test [8], 31.1%.

As to `CCOC(=O)c1cnc2c(N=Nc3ccc(OC)cc3)c(N)nn2c1N`, the growth in test [1] was 104%; in test [2], 120%; in test [3] it was 95%; in test [4] it was 101%; in test [5], 85.9%; in test [6], 101%. The growth in test [7] is 106%; in test [8], 99.6%.

Take `Cc1ccc(-c2nc(SCc3nc4cc(Cl)c(Cl)cc4[nH]3)[nH]c(=O)c2C#N)cc1`: the growth in test [1] was 85.4%; in test [2], 92.5%; in test [3], 105%; in test [4], 109%; in test [5] it was 101%; in test [6], 93.1%. In addition, the growth in test [7] is 110%; in test [8], 96.6%.

With `CSC1=Nc2c(c(C)c(-c3ccccc3)n2CCCC(=O)O)C2=NC(=O)C[C@H](C)N12`, the growth was 113% in test [1]; 105% in test [2]; 102% in test [3]; 102% in test [4]; 88.8% in test [5]; 101% in test [6]. The growth in test [7] is 104%; in test [8], 97.1%.

On to `Fc1ccc2[nH]cc(-c3nc(-c4c[nH]c5ccncc45)cs3)c2c1`, for which the growth is -30.3% (active) in test [1]; 70% in test [2]; -75.3% (active) in test [3]; -63.5% (active) in test [4]; -46.7% (active) in test [5]; -85.6% (active) in test [6]. For the same compound, the figures for the growth in test [7] and in test [8] were -74.3% (active) and -67.1% (active), respectively.

Consider `C#CC#CC#CC#CC#CC#CC#CC#CCC1OC[C@H](COC(=O)O[C@@H](C(=O)O[C@H]2C[C@@]3(O)[C@@H](OC(=O)c4ccccc4)[C@@H]4[C@]5(OC(C)=O)CO[C@@H]5C[C@H](O)[C@@]4(C)C(=O)[C@H](OC(C)=O)C(=C2C)C3(C)C)[C@@H](NC(=O)c2ccccc2)c2ccccc2)O1` (stereo not given in full), for which the growth was 41.3% in test [1]; 26.4% in test [2]; -48% (active) in test [3]; 27.7% in test [4]; 25% in test [5]; 14.2% in test [6]. Besides, the growth in test [7] is 10.4%; in test [8], 10.8%.

`O=C(Cc1ccc(/C=C/C(=O)c2ncc[nH]2)cc1)Nc1cc(C(F)(F)F)cc(C(F)(F)F)c1`: the growth in test [1] is 80.5%; in test [2] it was 99.7%; in test [3], 60.1%; in test [4], 53.5%; in test [5] it was 7.59% (active); in test [6] it was 5.37% (active). The growth in test [7] was 63%; in test [8], 38.5%.

As for `COc1ccc(Cn2cc3c(c2-c2ccccc2)CCc2cnoc2-3)cc1`, the growth in test [1] was 64.7%; in test [2], 45.3%; in test [3], 3.43% (active); in test [4], 18.3%; in test [5] it was 14.6%; in test [6], 0.167% (active). For the same compound, the growth in test [7] is 12.5%; in test [8], 0.62% (active).

Regarding `O=C(NNC(=O)c1nc2cc(F)ccc2n2cccc12)c1cnccn1`, the growth in test [1] was 38.5%; in test [2] it was 66%; in test [3], 36.2%; in test [4], 26.4%; in test [5], 34.8%; in test [6], 32.4%. Further, the figures for the growth in test [7] and in test [8] were 50.7% and 28%, respectively.

Regarding `CN(C)c1ccc(-c2nc(-c3ccccc3)c(-c3ccccc3)[nH]2)cc1`, the growth in test [1] is 79.3%; in test [2] it was 104%; in test [3], 89.7%; in test [4], 108%; in test [5], 83.1%; in test [6], 86.7%. Besides, the growth in test [7] is 117%; in test [8] it was 96.1%.

Take `O=S(=O)(NCCNc1nccc(-c2c(-c3ccc(F)c(O)c3)nc3sccn23)n1)c1ccc(F)cc1`: the growth was 35.9% in test [1]; 49.5% in test [2]; 4.98% (active) in test [3]; 29.5% in test [4]; 17.1% in test [5]; 6.5% (active) in test [6]. The growth in test [7] was 41.8%; in test [8] it was 25.7%.

As for `O=C(Oc1ccc(CCl)cc1)c1ccccc1`, the growth in test [1] was -35.1% (active); in test [2] it was -97.9% (active); in test [3], -88.7% (active); in test [4] it was -49% (active); in test [5], -58.2% (active); in test [6], -84.7% (active). The growth was -75% (active) in test [7] and -79.1% (active) in test [8].

Turning to `O=C(Nc1ccccc1O)c1ccc(CNC(=O)c2ccsc2Nc2ccnc(C(F)(F)F)c2)cc1`, the growth in test [1] was 25%; in test [2], 51.7%; in test [3], 14.9%; in test [4], 19.1%; in test [5] it was 24.5%; in test [6] it was 15.9%. For the same compound, the growth in test [7] is 44.5%; in test [8], 30%.

As to `c1ccc2c(c1)CCCc1nnc3nc4ccccc4n3c1-2`, the growth is 31.7% in test [1]; 62.9% in test [2]; 61.9% in test [3]; 53.7% in test [4]; 45.6% in test [5]; 17% in test [6]. Also, the figures for the growth in test [7] and in test [8] were 42.4% and 55.8%, respectively.

For the compound `O=C(O)c1cn(C2CC2)c2cc(N3CCN(C(=O)Nc4nc(-c5ccc(Br)cc5)cs4)CC3)c(F)cc2c1=O`, the growth in test [1] is 27.3%; in test [2] it was 1.15% (active); in test [3] it was 9.05% (active); in test [4], 21.6%; in test [5], 5.12% (active); in test [6], 18.5%. The growth is 35.4% in test [7] and 11.1% in test [8].
